The subject of one assay is Hek293T. The assay can be described thus: Primary qHTS to identify gynecologic anti-cancer compounds using libraries of approved drugs and bioactive compounds (AID 1345084). Further: nearly all actives have a fitted effect of over 55% in size. Further: potency means the concentration at half of the fitted maximal effect. The settings on record: Gynecologic cancer cell panel viability, ATPlite luminescence, 48 h, control line for the selectivity index; series mostly up to 57.5 µM. The method in brief:
(§1)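 Cells, 1,000 per well, plated 16 h, then exposed 48 h at 37 C to compounds. Viability by ATPlite luminescence after 15 min at room temperature.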
(Quantitative high-throughput screening tests each substance at several concentrations.)

The next assay deals with JEG-3. The assay is described as above. The settings on record: Gynecologic cancer cell panel viability, ATPlite luminescence, 48 h; series mostly up to 57.5 µM. The method in brief:
as §1
For orientation: Cellular ATP, detected with luciferase, serves as a proxy for viable cell number.

A further assay has as its system PA-1. The description is as above. To be noted: Gynecologic cancer cell panel viability, ATPlite luminescence, 48 h; series mostly up to 57.5 µM. The method in brief: as §1
The subject of another assay is SKOV3. Described as above. To be noted: Gynecologic cancer cell panel viability, ATPlite luminescence, 48 h; series mostly up to 57.5 µM. The method in brief: as §1
In the next assay the test system is Tov-21-G. The description is as above. The settings on record: Gynecologic cancer cell panel viability, ATPlite luminescence, 48 h; series mostly up to 57.5 µM. A digest of the protocol:
as §1

The subject of the next assay is Tov112D. The assay is described as above. To be noted: Gynecologic cancer cell panel viability, ATPlite luminescence, 48 h; series mostly up to 57.5 µM. A digest of the protocol: as §1
For the next assay, the system named is astro. Description: Drug repurposing screens with cells derived from glioblastoma tumor samples (AID 1345199). Further: nearly all actives have a fitted effect of over 40% in size. To be noted: viability, ATP luminescence, 48 h; series mostly up to 45.9 µM. The method in brief: (§2)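 Primary testing used CD133+ neurospheres from four GBM patients, seven concentrations, 48 h exposure and ATP-based viability; confirmation added three slower-growing patient lines.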

The test system of a further assay is OV90. Description: Primary qHTS to identify gynecologic anti-cancer compounds using libraries of approved drugs and bioactive compounds (AID 1345084). Further: nearly all actives have a fitted effect of over 55% in size. Further: potency means the concentration at half of the fitted maximal effect. To be noted: Gynecologic cancer cell panel viability, ATPlite luminescence, 48 h; series mostly up to 57.5 µM. The method in brief: as §1
Assay [1] is described as follows: Drug repurposing screens with cells derived from glioblastoma tumor samples (AID 1345199). Further: nearly all actives have a fitted effect of over 40% in size. The settings on record: GBM patient neurospheres viability, ATP luminescence, 48 h; Potency: tumour line A; series mostly up to 46.1 µM. A digest of the protocol:
as §2

Assay [2] is described as follows: qHTS assay to identify inhibitors of the type 1 interferon - major histocompatibility complex class I in skeletal muscle: Counter screen cell viability and HiBit confirmation (AID 1347412). Further: nearly all actives have a fitted effect of over 60% in size. Further: potency means the concentration at half of the fitted maximal effect. To be noted: iHSKM muscle cells + IFN-b, HiBiT or CellTiter-Glo, 24 h; Potency: HiBiT; Viability, at 45.9 µM (top of the series). A digest of the protocol:
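Myoblasts (C25cl48, HLA-B HiBiT) seeded in medium without dexamethasone, IFN-b 4 ng/ml added except unstimulated columns; 1 hr later compounds pinned (12-pt 1:3, top 46 uM final). Incubated 24 hrs, lysed 10 min, luminescence measured.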

Inconclusive results are not listed. Calls of active or inactive are those of the source. The call rests on the fitted dose curve; in most records, active means well fitted curve in the direction sought with a large enough effect; inconclusive means small, poorly fitted or top-dose-only effect, or another doubt; inactive means no such curve, though single readings can be large; an effect the other way counts as inactive or inconclusive.

In the case of `Cc1ccccc1C(=O)Nc1ccc(C(=O)N2CCCC(O)c3cc(Cl)ccc32)c(C)c1` (stereo unspecified), the Potency result in the assay on Hek293T, with JEG-3, in the assay on PA-1, in the assay with SKOV3, in the assay with Tov-21-G and in the assay on Tov112D was “inactive” each time. For the same molecule, in the assay with astro, the Potency entry was “inactive”.

In the case of `C[N+]1(C)[C@@H]2C[C@@H](OC(=O)C(O)(c3cccs3)c3cccs3)C[C@H]1[C@@H]1O[C@@H]12`, the Potency result in the assay on Hek293T, in the assay on JEG-3, in the assay on OV90, in the assay with PA-1, in the assay with SKOV3 and with Tov-21-G was “inactive” in each case. Also, the Potency result in the assay with Tov112D is “inactive”.

As for `CCC[C@H]1C[C@H](C(=O)N[C@@H]([C@@H]2O[C@@H](SC)[C@@H](O)[C@@H](O)[C@@H]2O)[C@H](C)Cl)N(C)C1`, the Potency result with Hek293T, in the assay on JEG-3, in the assay on OV90, in the assay on PA-1 and with Tov112D was “inactive” in each case.

As to `N[C@H]1CN(c2c(F)cc3c(=O)c(C(=O)O)cn(C4C[C@@H]4F)c3c2Cl)CC12CC2` (stereo partly specified), the Potency result with Hek293T, in the assay on JEG-3, in the assay with OV90, with PA-1, with SKOV3 and with Tov-21-G was “inactive” each time. For the same molecule, the Potency result (in the assay on Tov112D; in assay [1]; with astro) was “inactive” in each case.

Consider `O=C(O)c1ccc(Nc2ncc3c(n2)-c2ccc(Cl)cc2C(c2c(F)cccc2F)=NC3)cc1`, for which the Potency entry with Hek293T, in the assay with JEG-3, in the assay with OV90, in the assay with SKOV3 and in the assay on Tov-21-G was “inactive” throughout.

Turning to `COc1cc(CCc2cc(NC(=O)c3ccc(N4C[C@@H](C)N[C@@H](C)C4)cc3)n[nH]2)cc(OC)c1`, the Potency result (in the assay on Hek293T; in the assay with JEG-3; in assay [2]) was “inactive” in each case. In addition, in the assay with PA-1, the Potency is 20 µM (active).

For `O=C(Nc1cc2cc[nH]c2cn1)c1ccccc1`, the Potency with Hek293T is 2.24 µM (active); in the assay on JEG-3, 1.12 µM (active); with OV90 it was 0.891 µM (active); in the assay on PA-1 it was 0.891 µM (active); in the assay on SKOV3, 2 µM (active); in the assay on Tov-21-G, 1.26 µM (active). In the assay on Tov112D, the Potency is 2 µM (active).

Turning to `CC(C)n1cnc2c(NCCc3ccc(O)cc3)nc(-c3csc4ccccc34)nc21`, the Potency result in the assay with Hek293T, in the assay with JEG-3, in the assay on OV90, with PA-1, with Tov-21-G and in the assay with Tov112D was “inactive” in each case.

On to `Cc1cncc2cccc(S(=O)(=O)N3CCCN(C(=O)CN)C[C@@H]3C)c12`, for which the Potency result in the assay with Hek293T, in the assay with JEG-3, in the assay with OV90, with PA-1, in the assay with Tov-21-G and in the assay with Tov112D was “inactive” in each case.

As to `CC(C)(N)c1ccc(-c2nc3ccccc3nc2-c2ccccc2)cc1`, the Potency entry (in the assay with Hek293T; in the assay on JEG-3; in the assay with Tov-21-G; in the assay with Tov112D; in assay [2]) was “inactive” throughout.

On to `Cc1cn([C@@H]2O[C@H](CO)[C@@H](O)[C@H]2F)c(=O)[nH]c1=O`, for which the Potency entry in the assay with Hek293T, in the assay on JEG-3, in the assay on OV90, in the assay with PA-1, with SKOV3 and with Tov-21-G was “inactive” in each case. Moreover, the Potency result in the assay on Tov112D was “inactive”.

On to `Oc1cc(-c2nc(-c3ccccc3)[nH]c2-c2ccncc2)ccc1Cl`, for which the Potency entry with Hek293T, in the assay with JEG-3, in the assay on PA-1, in the assay on SKOV3 and in the assay on Tov112D was “inactive” in each case. Moreover, in the assay on Tov-21-G, the Potency is 17.8 µM (active).

On to `Nc1ccn(C2CO[C@H](CO)O2)c(=O)n1` (stereo partly specified), for which the Potency result with Hek293T, in the assay on JEG-3, with OV90, in the assay on PA-1, in the assay with SKOV3 and in the assay on Tov-21-G was “inactive” each time. Moreover, the Potency result with Tov112D and with astro was “inactive” in each case.

For the molecule `c1cncc(CN2CCC(n3ncc4c(N5CCOCC5)nc(-c5ccc6[nH]ccc6c5)nc43)CC2)c1`, the Potency in the assay on Hek293T is 11.2 µM (active); in the assay with OV90 it was 22.4 µM (active); in the assay on PA-1, 17.8 µM (active); with SKOV3 it was 10 µM (active); with Tov-21-G it was 12.6 µM (active); with Tov112D, 28.2 µM (active).

Consider `c1cc(N[C@@H]2CCNC2)nc(-c2cnc3ccc(-c4cn[nH]c4)cn23)c1`, for which the Potency entry (with Hek293T; with JEG-3; in assay [2]) was “inactive” throughout. Further, the Potency in the assay with PA-1 was 10 µM (active); in the assay with Tov112D, 14.1 µM (active).

Consider `CCc1nc(-c2cccc(C)c2)c(-c2ccnc(NC(=O)c3ccccc3)c2)s1`, for which the Potency entry in the assay with Hek293T, in the assay on JEG-3, in the assay on PA-1, in the assay with Tov-21-G and in the assay on Tov112D was “inactive” each time.

On to `CC1(C)O[C@@H]2C[C@H]3[C@@H]4CCC5=CC(=O)C=C[C@]5(C)[C@@H]4[C@@H](O)C[C@]3(C)[C@]2(C(=O)CO)O1`, for which the Potency entry in the assay on Hek293T, in the assay on JEG-3, in the assay with OV90, in the assay with PA-1, with SKOV3 and in the assay with Tov-21-G was “inactive” each time. Besides, the Potency result in the assay with Tov112D is “inactive”.

Regarding `OCCNC1CCCc2c1[nH]c1ccc(-c3ccccc3)cc21` (stereo unspecified), the Potency entry (in the assay on Hek293T; in the assay with JEG-3; in the assay on OV90; in the assay on Tov-21-G; in the assay with Tov112D; in assay [2]) was “inactive” in each case. For the same molecule, in the assay on PA-1, the Potency is 20 µM (active).

Take `FC(F)(F)c1ccc(Nc2nc3ccc(Oc4ccnc(-c5ncc(C(F)(F)F)[nH]5)c4)cc3[nH]2)cc1`: the Potency result with Hek293T, with JEG-3 and in the assay on Tov112D was “inactive” each time.

Take `O=C(Nc1ccc(Oc2ccnc3[nH]ccc23)c(F)c1)c1cccn(-c2ccc(F)cc2)c1=O`: the Potency result in the assay on Hek293T, in the assay on JEG-3, in the assay on OV90, with PA-1, in the assay on SKOV3 and with Tov-21-G was “inactive” throughout. For the same molecule, in the assay with Tov112D, the Potency result was “inactive”.

Consider `CCOC(=O)[C@@H](N)Cc1ccc(-c2cc(O[C@H](c3ccc(Cl)cc3-n3ccc(C)n3)C(F)(F)F)nc(N)n2)cc1`, for which the Potency entry in the assay on Hek293T, with JEG-3, in the assay on OV90, with PA-1, with SKOV3 and in the assay on Tov-21-G was “inactive” each time. Moreover, the Potency entry in the assay on Tov112D is “inactive”. For the same molecule, the Potency in [2] was 19.8 µM (active).

`CCN(CC)Cc1ccc2cc(COC(=O)Nc3ccc(C(=O)NO)cc3)ccc2c1`: the Potency in the assay with Hek293T was 10 µM (active); in the assay on JEG-3 it was 3.55 µM (active); in the assay with OV90, 1 µM (active); in the assay on PA-1, 1.78 µM (active); in the assay on Tov-21-G it was 7.94 µM (active); in the assay on Tov112D it was 7.08 µM (active).

The values are drawn from PubChem BioAssay (NCATS).
